Source: PubChem BioAssay AID1159580 (chemical genetic matrix, 2015)
Values joined by “and” are separate entries in the source; they are usually repeats but may differ in a detail not shown here. Equal entries are not always repeated. Screen size: about 5,500 compounds; about 2,000 (36%) were called active. About 18% were inconclusive and are not listed. Rule as the data show it: active = normalized growth mostly below about 0.91 (no sharp cut-off); inconclusive = no clear call, values can overlap the other calls; inactive = mostly above about 0.92. This is one part of the list.

Assay: chemical genetic growth profiling, strain panel (AID 1159580);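 also: tested at 20 µM; growth read once vehicle control cultures reached saturation at 30 °C; 1 = growth at the plate median or of vehicle wells; lower values mean less growth of the strain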
Settings: S. cerevisiae deletion strains, growth OD

Measured: normalized growth

CCCC(C)C1(CC)C(=O)N=C(S)NC1=O (stereo unspecified)
active: locus YCL029C, strain bik1, active compounds read low 0.557 | locus YDL192W, strain arf1, active compounds read low 0.0766 | locus YDR101C, strain arx1, active compounds read low 0.371 | locus YDR318W, strain mcm21, active compounds read low 0.0671 | locus YDR388W, active compounds read low 0.0597 | locus YDR502C, strain sam2, active compounds read low 0.0887 | locus YER110C, active compounds read low 0.157 | locus YGL078C, strain dbp3, active compounds read low 0.095 | locus YGL086W, strain mad1, active compounds read low 0.0546 | locus YGR135W, strain pre9, active compounds read low 0.0693 | locus YGR252W, strain gcn5, active compounds read low 0.187 | locus YHR079C, strain IRE1 (second series), active compounds read low 0.407 | locus YHR094C, strain hxt1, active compounds read low 0.0939 | locus YHR200W, strain rpn10, active compounds read low 0.0912 | locus YIL125W, strain kgd1, active compounds read low 0.141 | locus YIR030C, strain dcg1, active compounds read low 0.185 | locus YJL168C, strain set2, active compounds read low 0.123
inactive: locus YAL013W, strain DEP1, active compounds read low 1.01 | locus YAL021C, strain ccr4, active compounds read low 0.993 | locus YAL026C, strain drs2, active compounds read low 0.994 | locus YAL030W, strain snc1, active compounds read low 0.983 | locus YBL061C, strain skt5, active compounds read low 1.01 | locus YBR009C, strain hhf1, active compounds read low 0.992 | locus YBR021W, strain FUR4, active compounds read low 1.01 | locus YBR023C, strain chs3, active compounds read low 0.989 | locus YBR171W, strain sec66, active compounds read low 0.993 | locus YBR229C, strain ROT2, active compounds read low 1.01 | locus YBR231C, strain swc5, active compounds read low 1.01 | locus YBR279W, strain paf1, active compounds read low 0.998 | locus YCL011C, strain gbp2, active compounds read low 1.01 | locus YCL016C, strain dcc1, active compounds read low 0.995 | locus YCL061C, strain MRC1, active compounds read low 1 | locus YCL069W, strain vba3, active compounds read low 1 | locus YCR088W, strain abp1, active compounds read low 0.984 | locus YDL005C, strain med2, active compounds read low 0.987 | locus YDL035C, strain GPR1, active compounds read low 1.02 | locus YDL040C, strain nat1, active compounds read low 0.993 | locus YDL074C, strain BRE1, active compounds read low 1.06 | locus YDL101C, strain DUN1, active compounds read low 1.01 | locus YDL134C, strain PPH21, active compounds read low 1 | locus YDL185W, strain tfp1, active compounds read low 1.01 | locus YDR001C, strain nth1, active compounds read low 1 | locus YDR069C, strain doa4, active compounds read low 0.996 | locus YDR137W, strain rgp1, active compounds read low 0.908 | locus YDR150W, strain NUM1, active compounds read low 1.02 | locus YDR159W, strain sac3, active compounds read low 0.971 | locus YDR162C, strain NBP2, active compounds read low 1.02 | locus YDR195W, strain ref2 0.979 | locus YDR297W, strain sur2, active compounds read low 0.997 | locus YDR334W, strain swr1, active compounds read low 0.998 | locus YDR335W, strain msn5, active compounds read low 0.993 | locus YDR392W, strain spt3, active compounds read low 0.977 | locus YEL003W, strain gim4, active compounds read low 0.997 | locus YEL037C, strain rad23, active compounds read low 1 | locus YEL061C, strain CIN8 (second series), active compounds read low 0.997 | locus YEL061C, strain CIN8, active compounds read low 1 | locus YER015W, strain faa2, active compounds read low 0.998 | locus YER016W, strain bim1, active compounds read low 1.01 | locus YER111C, strain swi4, active compounds read low 1.01 | locus YER155C, strain BEM2 (second series), active compounds read low 0.986 | locus YER155C, strain BEM2, active compounds read low 1.01 | locus YER167W, strain BCK2, active compounds read low 1.02 | locus YFR010W, strain ubp6, active compounds read low 1.01 | locus YGL167C, strain pmr1, active compounds read low 0.991 | locus YGL173C, strain kem1, active compounds read low 0.99 | locus YGL227W, strain vid30, active compounds read low 0.981 | locus YGL240W, strain doc1, active compounds read low 0.982 | locus YGL248W, strain PDE1, active compounds read low 1.01 | locus YGL253W, strain hxk2, active compounds read low 1.01 | locus YGR078C, strain PAC10, active compounds read low 1.03 | locus YGR229C, strain SMI1, active compounds read low 1.01 | locus YHR013C, strain ard1, active compounds read low 0.997 | locus YHR027C, strain rpn1, active compounds read low 0.996 | locus YHR030C, strain SLT2, active compounds read low 1.01 and 0.984 | locus YHR079C, strain IRE1, active compounds read low 0.979 | locus YHR129C, strain ARP1, active compounds read low 1.01 | locus YHR142W, strain chs7, active compounds read low 0.986 | locus YIL066C, strain RNR3, active compounds read low 1.03 | locus YIL073C, strain SPO22, active compounds read low 1.11 | locus YJL092W, strain hpr5, active compounds read low 0.991 | locus YJL095W, strain BCK1 (second series), active compounds read low 0.995 | locus YJL095W, strain BCK1, active compounds read low 1 and 0.991 | locus YJL115W, strain asf1, active compounds read low 0.988 | locus YJL129C, strain trk1, active compounds read low 0.962 | locus YJL134W, strain LCB3, active compounds read low 1.01 | locus YJL154C, strain vps35, active compounds read low 0.987 | locus YJL164C, strain tpk1, active compounds read low 0.995 | locus YJL166W, strain qcr8, active compounds read low 0.975 | locus YJL187C, strain SWE1 (second series), active compounds read low 1 | locus YJR043C, strain POL32, active compounds read low 1.02 | locus YJR066W, strain TOR1, active compounds read low 0.945
